The values that follow come from PubChem BioAssay (NCI).

About 83,000 compounds went through this panel and 20% of them were active in at least one assay; those are over-represented in the sample as a whole.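 Activity criterion: percent growth below 10, measured after cells in 96-well plates were exposed to a single compound concentration for 48 hours.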 A number with no mark means an inactive call. Active and inactive are the calls of the source.

Assay in all cases: NCI-60 one-dose screen, 48 h (100 = growth as untreated, 0 = no growth, -100 = all killed)
Holding throughout (settings): 10 µM

Assay [1] concerns HCT-15 colon.
The subject of assay [2] is HT29 colon.
Assay [3] relates to SNB-75 CNS.
Assay [4] has as its system SNB-19 CNS.
Assay [5] deals with U251 CNS.
Assay [6] relates to PC-3 prostate.
Assay [7] deals with SK-MEL-5 melanoma.
In assay [8] the test system is UACC-62 melanoma.
The test system of assay [9] is LOX IMVI melanoma.
Assay [10] concerns SK-MEL-28 melanoma.

`OCC1OC2C(NC(=S)N2c2ccccc2)C(O)C1O` (stereo not given): the growth in assay [1] is 99.2%; in assay [2] it was 101%; in assay [3], 99.6%; in assay [4] it was 91.9%; in assay [5] it was 97.5%; in assay [6], 96%. Also, the growth was 98.5% in [7], 98.7% in assay [8], 100% in [9] and 105% in assay [10].

For `CCOC(=O)c1cc(C(=O)c2ccc(OC)c(OC)c2)n2ccncc12`, the growth in assay [1] is 89.9%; in [2], 84.6%; in assay [3], 104%; in [4], 98%; in [5] it was 105%; in assay [6], 80.6%. The growth is 89.4% in [7], 94% in [8], 77.7% in [9] and 115% in [10].

Regarding `CC(C)(C)OC(=O)N1CCc2c(sc3ncnc(N/N=C/c4cccc(Br)c4)c23)C1`, the growth in assay [1] was 18.8%; in assay [2], 47.7%; in [3], 67.6%; in assay [4], 64.7%; in assay [5], 51%; in [6] it was 44.4%. For the same compound, the growth in [7] is 44.1%; in [8], 43%; in assay [9], 33.1%; in assay [10] it was 75.2%.

As to `CN(C)CCOc1ccccc1NC1=C(Cl)C(=O)C(Nc2ccccc2OCCN(C)C)=C(Cl)C1=O`, the growth in [1] is 79.7%; in [2] it was 15%; in [3] it was 107%; in [4] it was 93.9%; in assay [5] it was 68.6%; in assay [6] it was 84.3%. Also, the growth in [7] is 93.6%; in assay [8], 95.6%; in assay [9], -65.7% (active); in assay [10] it was 109%.

For `Cc1ccc(NCCN(C)CC(C)O)c2c(=O)c3ccc(Cl)cc3sc12` (stereo not given), the growth in assay [1] was 21.2%; in assay [2], -27% (active); in assay [3] it was 76.3%; in [4] it was 55%; in assay [5] it was 8.57% (active); in assay [6], 48.2%. Moreover, the growth in assay [7] was 46.9%; in assay [8] it was -68.7% (active); in [9], -82.9% (active); in [10], -53.5% (active).

Consider `O=C(O)c1ccc(-n2cc(CNc3ccc(Oc4ccccc4)cc3)c(-c3ccccc3)n2)cc1`, for which the growth in assay [1] is 72.9%; in assay [2], 102%; in assay [3] it was 81.6%; in assay [4] it was 87.7%; in [5], 83.3%; in assay [6] it was 96%. Moreover, the growth in assay [7] is 96.8%; in [8] it was 83.4%; in assay [9], 90.4%; in [10], 86.8%.

With `O=C(CCc1nnc2sc(-c3cc(O)c(O)c(O)c3)nn12)c1nc2ccccc2[nH]1`, the growth was 88.8% in assay [1]; 93.5% in assay [2]; 93.6% in assay [3]; 113% in assay [4]; 94.4% in [5]; 86.3% in [6]. Moreover, the growth in assay [7] was 84.1%; in assay [8], 104%; in assay [9], 98.3%; in assay [10] it was 110%.

On to `CC(C)C[C@H](NC(=O)Cn1cccc(CNC(=O)c2ccccc2)c1=O)B(O)O`, for which the growth in assay [1] was 64.7%; in assay [2] it was -0.24% (active); in [3], -4.6% (active); in assay [4], 34.1%; in [5] it was 17.2%; in [6] it was 35.8%. For the same compound, the growth in assay [7] is -34.3% (active); in assay [8], -17.1% (active); in assay [9], -60.4% (active); in assay [10] it was 19.4%.

Take `Cc1[nH]c2ccccc2c1/C=N/Nc1ncnc2sc3c(c12)CCN(CC(=O)OC(C)(C)C)C3`: the growth in assay [1] is 30.1%; in assay [2], 41.8%; in assay [3], 63.4%; in [4], 93.3%; in [5] it was 78.2%; in [6] it was 69.2%. Besides, the growth is 60.8% in assay [7], 81.9% in [8], 83.6% in [9] and 80.7% in assay [10].

Regarding `NNC(=O)Oc1c(Cl)cc(Cl)cc1[N+](=O)[O-]`, the growth is 99.2% in assay [1]; 100% in assay [2]; 106% in [3]; 106% in assay [4]; 97.5% in assay [5]; 107% in assay [6]. The growth is 103% in assay [7], 104% in assay [8], 98% in assay [9] and 108% in [10].

As to `COc1cccc(C2C(C#N)=C(N)Oc3cc(N)ccc32)c1` (stereo not given), the growth is 40.3% in [1]; 2.39% (active) in assay [2]; 3.44% (active) in assay [3]; 44.6% in assay [4]; 4.8% (active) in assay [5]; 25.4% in assay [6]. The growth was 21.5% in [7], 41.7% in assay [8], 43.6% in [9] and 46.9% in assay [10].

Consider `N#CC1=C(N)Oc2cc(N)ccc2C1c1cccnc1` (stereo not given), for which the growth in assay [1] is 95.6%; in assay [2], 93.8%; in [3], 79.3%; in [4], 103%; in assay [5], 102%; in assay [6] it was 88.7%. Also, the growth in assay [7] was 99.3%; in assay [8] it was 101%; in assay [9], 95.1%; in assay [10], 102%.

Take `CCC(c1ccc(OC)cc1)C(CC)c1ccc(O)c(CN2CCN(C)CC2)c1` (stereo not given): the growth in assay [1] is 1.58% (active); in assay [2], 12.1%; in assay [3] it was 56.9%; in [4], 74.5%; in [5] it was 29.8%; in assay [6], 45.1%. Further, the growth in [7] was 4.57% (active); in [8] it was -30.5% (active); in assay [9], 46.2%; in assay [10], -13.2% (active).
